# HP1b chromo inh – inhibitors of HP1-beta chromodomain binding to methylated histone tails. AID 540317. AlphaScreen HP1-beta / biotin-H3K9me3 peptide binding. Potency, µM (titrated, usually from 114 µM), without a hit: at the top dose activity change, negative = inhibition, hits mostly inhibitors. hit rate 0.56% among 390,000. P83916; further: nearly all actives have a fitted effect of over 70% in size
#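 HP1-beta protein (50 nM final) preincubated 30 min at room temperature with biotinylated H3(1-18)K9me3 peptide (50 nM) in PBS pH 7.4, 0.01% Tween-20, then compound added for 30 min. AlphaScreen streptavidin donor/nickel chelate acceptor beads (10 ug/mL final), 30 min dark, luminescence read.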
# G9a block – inhibitors of human histone lysine methyltransferase G9a. hit rate 8.8% among 350,000. G9a H3K9 monomethylation, AlphaScreen, 2 h. Q96KQ7. AID 504332. Potency, µM (highest dose often 102 µM), inactives show at the top dose activity, negative = inhibition, most hits filed as inhibitors; further: on the % scale 0 is the no-effect control and ±100 the full control effect; nearly all actives have a fitted effect of over 75% in size
#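 Compounds were preincubated with 20 nM G9a for 15 min, after which biotinylated H3K9 peptide (500 nM) and SAM (20 uM) started a 2 h room-temperature reaction. Monomethylated product was quantified by antibody-based AlphaScreen chemiluminescence.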
# BAZ2B block – blocks human BAZ2B | AlphaScreen BAZ2B-H3K14Ac peptide displacement | Q9UIF8 | hit rate 4.4% among 360,000 | Potency, µM (series often up to 114 µM), without a hit: at the highest dose activity change, negative = inhibition, actives largely listed as inhibitors; further: on the % scale 0 is the no-effect control and ±100 the full control effect; nearly all actives have a fitted effect of over 60% in size
#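 AlphaScreen displacement of biotin-H3(5-23)K14Ac peptide (50 nM final) from BAZ2B (50 nM final) in PBS pH 7.4, 0.01% Tween-20; complex preformed 30 min RT, then compounds (top 110 uM) 30 min RT, beads 20 min dark.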
# L3MBTL1 block – L3MBTL1 (human) inhibition. AlphaScreen L3MBTL1–H3K9me1 peptide binding. Potency, µM (series often up to 57.1 µM), without a hit: at the highest dose activity, negative = inhibition, usual class: inhibitors. hit rate 0.66% among 230,000; further: on the % scale 0 is the no-effect control and ±100 the full control effect; nearly all actives have a fitted effect of over 60% in size
# Target sequence (Q9Y468 whole entry, looked up): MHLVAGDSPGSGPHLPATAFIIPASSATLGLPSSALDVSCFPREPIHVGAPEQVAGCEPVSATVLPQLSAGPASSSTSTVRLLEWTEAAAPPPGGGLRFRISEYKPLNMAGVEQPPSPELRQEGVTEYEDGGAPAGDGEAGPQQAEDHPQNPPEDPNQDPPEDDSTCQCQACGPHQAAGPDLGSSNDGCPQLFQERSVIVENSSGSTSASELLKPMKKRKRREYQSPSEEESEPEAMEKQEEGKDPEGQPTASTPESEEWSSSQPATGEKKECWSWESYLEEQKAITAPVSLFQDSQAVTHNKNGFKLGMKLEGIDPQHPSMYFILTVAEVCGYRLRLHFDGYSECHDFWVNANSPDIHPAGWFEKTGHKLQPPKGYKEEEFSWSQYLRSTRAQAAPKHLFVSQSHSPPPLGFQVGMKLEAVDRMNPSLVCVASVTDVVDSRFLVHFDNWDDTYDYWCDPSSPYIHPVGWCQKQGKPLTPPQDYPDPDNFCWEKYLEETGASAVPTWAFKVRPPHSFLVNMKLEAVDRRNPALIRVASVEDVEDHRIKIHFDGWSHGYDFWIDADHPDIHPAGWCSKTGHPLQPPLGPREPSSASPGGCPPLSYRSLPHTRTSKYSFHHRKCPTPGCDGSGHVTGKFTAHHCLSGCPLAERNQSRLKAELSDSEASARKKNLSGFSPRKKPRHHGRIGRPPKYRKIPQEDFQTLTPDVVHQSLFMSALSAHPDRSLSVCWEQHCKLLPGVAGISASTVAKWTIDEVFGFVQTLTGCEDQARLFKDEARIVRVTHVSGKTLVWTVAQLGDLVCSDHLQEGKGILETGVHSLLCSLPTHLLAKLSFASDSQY
#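 Displacement of a biotinylated histone H3(1-15) peptide monomethylated at Lys9 (75 nM) from L3MBTL1 (50 nM) was measured by AlphaScreen after a 30 min room-temperature compound incubation; cefsulodin titration served as intraplate control.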
# Sfp inh – Sfp phosphopantetheinyl transferase inhibition | hit rate 3.5% among 310,000 | Biochemical Sfp PPTase activity, qHTS | Potency, µM, inactives show largest response in the series, negative = inhibition, usual class: inhibitors | Q9F4F7;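 further: the enzyme is Sfp with the accession as filed and its product quenches rhodamine fluorescence; 0% = enzyme reaction without inhibitor and -100% = no enzyme wells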
#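 After 15 min at room temperature with compound, 15 nM Sfp received 5 uM rhodamine-CoA plus 12.5 uM BHQ-2-ybbR (50 mM Hepes pH 7.6, 10 mM MgCl2). Rate came from the fluorescence difference over 30 min, ex 525/em 598 nm.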
# JMJD2A Tudor inh – blocks the human JMJD2A Tudor domain. Potency, µM (highest dose often 114 µM), for inactives: top-dose activity change, negative = inhibition, most hits filed as inhibitors. hit rate 4.4% among 390,000. AlphaScreen JMJD2A-Tudor / H3K4me3 peptide binding. O75164; further: on the % scale 0 is the no-effect control and ±100 the full control effect; nearly all actives have a fitted effect of over 50% in size
# Numbers without * were called inactive; ? = inconclusive; / = no result given; [ ] = another dose, or the depositor's remark. In the library only some 12% were active in any assay of this set; here they are far more common. The call rests on the fitted dose curve; in most records, active means well fitted curve in the direction sought with a large enough effect; inconclusive means small, poorly fitted or top-dose-only effect, or another doubt; inactive means no such curve, though single readings can be large; an effect the other way counts as inactive or inconclusive. Potency means the concentration at half of the fitted maximal effect.
SMILES,HP1b chromo inh,G9a block,BAZ2B block,L3MBTL1 block,Sfp inh,JMJD2A Tudor inh
O=C(Nc1cccc(-c2cccc(Cl)c2)c1)C1CCN(Cc2ccccn2)CC1,45.7%,44.7µM*,6.3%,/,-28.4%,-31.0%
O=C(CN1C(=O)/C(=C/c2cccc(Cl)c2)SC1=S)NC1C=CS(=O)(=O)C1 (stereo not given),1.9%,-8.1%,-27.5%,/,-26.6%,-18.6%
CCOC(=O)c1ccccc1NC(=O)N1CCn2c(C)ccc2C1CC (stereo not given),29.2%,22.4µM*,-10.8%,-11.5%,-2.8%,-16.9%
O=C1c2nc3cc(-c4ccco4)[nH]n3c(=O)c2CN1Cc1ccccc1,29.2%,?,?,?,20µM*,-11.8%
CCCCNC(=O)CC1S/C(=N/N=C/c2ccc(OC)cc2)NC1=O (stereo not given),35.2%,-5.2%,-1.8%,/,11.0%,8.0%
N#Cc1c(NC(=O)c2nc3ncccn3n2)sc2c1CCCCC2,22.2%,-15.1%[59 µM],30.1%,-6.5%,-22.5%,-12.2%
COc1ccccc1-n1c([S-])c(C(=O)Nc2ccccc2C(F)(F)F)[n+]2ccc(C(=O)NCCO)cc12,?,20µM*,-19.4%,/,7.0%,?
CCn1c(=O)cc(OCC(=O)O)c2ccccc21,67.4%,-2.1%,2.4%,11.1%,-3.1%,-9.9%
CCOC(=O)c1scc(-c2ccc(C)cc2)c1S(=O)(=O)N1CCN(c2ccccc2)CC1,34.1%,-25.4%[59 µM],?,/,/,-25.3%
COc1ccc(Cc2nc3ccccc3n2CC(=O)N/N=C/c2ccc(O)cc2)cc1OC,23.7%,16.2%,2.2%,3.8%,10.7%,-15.9%
O=[N+]([O-])c1cc([N+](=O)[O-])c2cccnc2c1Oc1ccccc1O,70.8µM*,3.16µM*,28.2µM*,?,44.7µM*,22.4µM*
Cc1ccccc1NCCNc1ccccc1C,-8.0%,44.7µM*,?,/,-10.2%,-30.4%
O=C1CCc2cc(S(=O)(=O)Nc3cc(F)cc(Cl)c3)c(F)cc2N1,/,/,/,/,/,-17.7%
CN1c2ccccc2C(C)(C)C12C=Nc1c(ccc3ccccc13)O2 (stereo not given),-0.2%,/,50.1µM*,?,-93.5%,?
CCc1cc(-c2n[nH]c(=S)n2CC)cs1,-13.9%,?,-11.8%,-2.3%,-11.1%,8.91µM*
CC1CCCCN1Cc1c(O)ccc2c(=O)c(-c3ccc(Br)cc3)coc12 (stereo not given),22.9%,-6.4%,-13.4%,/,7.9%,-6.9%
N=C(N)SCc1ccccn1,-4.4%,?,35.5µM*,-7.1%,4.6%,22.4µM*
COc1cc(CN2CCN(C(O)(c3ccccc3)c3ccccc3)CC2)cc(OC)c1OC,-13.4%,/,?,-0.8%,-6.3%,25.1µM*
Cc1cc(C)n(-c2nc(C)c(C)c(=O)n2CC(=O)Nc2ccc(OC(F)(F)F)cc2)n1,60.3%,-0.2%[59 µM],1.6%,/,/,-9.1%
COc1ccc(N2C(=O)CS(=O)(=O)C23C(=O)N(Cc2ccccc2F)c2ccccc23)cc1Cl (stereo not given),9.5%,-31.1%[59 µM],2.6%[57.1 µM],/,/,-22.7%
O=S(=O)(c1cccc2ccccc12)N1CCCCC1,66.0%,/,7.9%,/,2.4%,24.2%
O=C(Nc1ccc2c(c1)OCCO2)NC1(C(F)(F)F)Oc2ccccc2O1,-3.3%,2µM*,-8.7%,/,?,?
O=C(NCC(c1cccs1)N1CCOCC1)c1cc([N+](=O)[O-])ccc1Cl (stereo not given),28.1%,44.7µM*,9.3%,-4.5%,-6.2%,-4.8%
CN=c1scc(-c2ccccc2F)n1/N=C(\C)c1cccnc1,?,15.8µM*,35.5µM*,?,7.0%,15.8µM*
CC(Oc1ccccc1F)C(=O)Nc1ccc(-c2nc3ccccc3s2)cc1 (stereo not given),44.8%,-22.9%[59 µM],-0.5%,/,/,-4.0%
SMILES,HP1b chromo inh,G9a block,BAZ2B block,L3MBTL1 block,Sfp inh,JMJD2A Tudor inh
CC1(C)Cc2c(C#N)c(NCCO)nc(-c3ccco3)c2CO1,52.7%,39.8µM*,-1.8%,9.1%,15.8µM*,13.2%
Cc1ccc(/C=c2/sc3n(c2=O)CCCN=3)o1,26.4%,8.91µM*,-6.7%,-6.2%,20µM*,-12.8%
Oc1cccnc1CCc1ccccc1,16.7%,/,-3.3%,19.7%,8.0%,-1.4%
C=CCc1ccc(OCCCOc2ccc(C(=O)O)cc2)c(OC)c1,7.1%,-30.1%,-11.0%,6.0%,-3.6%,-14.3%
O=c1c2ccccc2c(-c2ccccc2)nn1Cc1c(Cl)cccc1Cl,54.9%,4.4%[12.7 µM],-1.4%,?,-7.6%,13.5%
O=C(Cn1c(=O)oc2cc(S(=O)(=O)NCc3ccccc3)ccc21)Nc1cccc(F)c1,25.3%,-2.6%[59 µM],-1.9%,/,/,-11.6%
C(=N\Nc1nc2ccccc2[nH]1)/c1ccccn1,26.8%,60.0%[59 µM],25.1µM*,/,23.2%,?
CCOC(=O)c1c(C)[nH]c(C(=O)CSc2ccc(Cl)cc2)c1C,13.2%,2.9%[59 µM],-2.1%,/,4.7%,-2.9%
Cc1ccc(-c2cc(C(=O)OCC(=O)N(C)C3CCS(=O)(=O)C3)c3ccccc3n2)o1 (stereo not given),-4.1%,3.98µM*,-19.4%,/,20µM*,79.4µM*
CCN1CCC(O)(/C=C/c2ccc(C(C)C)cc2)C(C(=O)/C=C/c2ccc(C(C)C)cc2)C1 (stereo not given),?,/,/,/,/,31.6µM*
O=C(Cc1ccccc1)Nc1ccccc1N1CCCC1,11.8%,56.2µM*,-34.7%,-15.5%,-0.2%,-30.2%
Cc1cc(NCCO)nc(-n2nc(C)cc2C)n1,42.6%,?,14.4%,11.3%,0.4%,-7.5%
COc1ccc(-c2cc3ccccc3n2CC(O)CNCCO)cc1 (stereo not given),?,35.5µM*,50.1µM*,1.6%,-19.0%,5.01µM*
COc1cc2c(cc1OC)CN(Cc1ccc(F)cc1)CC2,-16.9%[57 µM],?,50.1µM*,/,-14.0%,3.16µM*
